Source: PubChem
Most compounds without a hit are left out; they make up all but 1.4% or so of the library.
SARS 3CLpro inh-1: SARS-CoV 3CLpro protease inhibition | P0C6X7 | recombinant SARS-CoV 3CLpro, quenched FRET peptide cleavage | inhibition, % at 6 µM | 290,000 tested, 0.14% active | AID 1706; in the data active = inhibition above about 12%
DUSP3 inh: blocks human VHR1 dual specificity phosphatase; 290,000 tested, 0.52% active; P51452; recombinant VHR phosphatase, pNPP absorbance; inhibition, % at 13.3 µM; in the data active = inhibition above about 50%
Target sequence (P51452 whole entry, looked up): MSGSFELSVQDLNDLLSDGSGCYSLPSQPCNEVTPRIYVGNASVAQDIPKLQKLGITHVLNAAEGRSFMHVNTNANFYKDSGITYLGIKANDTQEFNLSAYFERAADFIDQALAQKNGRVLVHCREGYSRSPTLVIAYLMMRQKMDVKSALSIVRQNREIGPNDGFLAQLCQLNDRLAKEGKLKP
CCHF vOTU inh-1: CCHFV vOTU protease inhibition. inhibition, % at 11.5 µM. AID 651958. Pep-AMC fluorescence. 370,000 tested, 0.55% active
MazEF act: activators of E. coli MazEF toxin-antitoxin RNase | FAM/BHQ RNA-DNA oligo cleavage fluorescence, 5 h | activation, % at 20 µM | 350,000 tested, 0.32% active; in the data active = activation above about 50%
Target sequence (P0AE70 whole entry, looked up): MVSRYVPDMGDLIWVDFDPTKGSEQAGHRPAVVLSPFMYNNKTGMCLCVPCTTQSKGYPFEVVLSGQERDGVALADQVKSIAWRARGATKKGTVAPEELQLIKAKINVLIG
BJeLR lethal: BJeLR cell viability loss; BJeLR (HRASV12) viability, CellTiter-Glo ATP luminescence, 48 h; inhibition, % (no concentration beside the values); 300,000 tested, 0.17% active; AID 1554; in the data active = inhibition above about 50%
SARS 3CLpro inh-2: SARS 3CLpro inhibition, confirmation assay; shares compounds with SARS 3CLpro inh-1; inhibition, % at 6 µM; QFRET protease activity assay; 380 tested, 36% active; in the data active = inhibition above about 13%
CCHF vOTU inh-2: confirmation of CCHF virus vOTU protease inhibitors; shares compounds with CCHF vOTU inh-1; Recombinant CCHFV vOTU, Pep-AMC fluorescence; inhibition, % at 11.5 µM; 1,900 tested, 17% active
A number is an active result; i = inactive; nt = no result shown. Cut-off read from the data, not from the text of the source, unless noted: active = inhibition above about 30%; inactive = the rest.

SMILES	SARS 3CLpro inh-1	DUSP3 inh	CCHF vOTU inh-1	MazEF act	BJeLR lethal	SARS 3CLpro inh-2	others
O=C1C(=O)N(CCCc2ccccc2)c2ccccc21	19	i	nt	i	i	22
CCO[C@H]1OC(C(=O)NCc2ccccc2)=C[C@@H](c2ccc(C(F)(F)F)cc2)[C@@H]1CCCO	i	i	i	i	i	nt
Cc1ccc(NC(=O)C2C3C=CC4(O3)C2C(=O)N(CCCN2CCCCC2)C4C(=O)NC2CCCCC2)cc1Cl (stereo not drawn)	i	i	i	i	i	nt
O=Cc1c(C(=O)O)n(CC(=O)O)c2ccccc12	13	i	i	i	i	i
CC(CCc1ccccc1)NC(=O)c1ccc(NC(=O)c2cccc(Br)c2)cc1 (stereo not drawn)	i	i	i	i	i	nt
Cc1ccc(S(=O)(=O)/N=C2\C=C(Nc3cccc(C(=O)O)c3)C(=O)c3ccccc32)cc1	14	i	105	i	i	i	CCHF vOTU inh-2=99
O=C(NCc1ccccc1F)C1CCC(CNS(=O)(=O)c2cccc3cccnc23)CC1 (stereo not drawn)	nt	nt	i	nt	nt	nt
COc1ccccc1CNC(=O)C[C@H]1CC[C@H]2[C@@H](COc3ccc(NC(=O)Nc4ccccc4)cc3C(=O)N2C)O1	nt	nt	i	nt	nt	nt
Cc1ccc(-c2cc(NC(=O)c3ccccc3[N+](=O)[O-])n[nH]2)cc1	16	i	i	i	i	14
COc1ccc(CC(=O)NC(C)c2nnc(SCCOc3ccc(OC)cc3)n2C)cc1 (stereo not drawn)	18	i	i	i	i	i
O=C(NC(=S)Nc1ccccc1N1CCCC1)c1ccccc1[N+](=O)[O-]	i	i	i	i	i	nt
O=C(CCc1ccccc1)Nc1ccc(NC(=O)c2ccco2)cc1	i	i	i	i	i	nt
O=C(Nc1nc(-c2cccs2)cs1)c1ccc(Cl)cc1	13	i	i	i	i	i
N#CCC(=O)N/N=C/c1c(-c2ccccc2)n(-c2ccccc2)c2ccccc12	22	i	i	i	i	23
Cc1ccc(CN2CCCCC(NC(=O)c3ccc(N(C)C)cc3)C2=O)cc1 (stereo not drawn)	nt	nt	i	nt	nt	nt
CN1/C(=C\C=C2/SC(=S)NC2=O)C(C)(C)c2ccccc21	i	i	i	i	i	nt
CCOC(=O)c1c(S(=O)(=O)N2CCN(Cc3ccccc3)CC2)c(C)n(C)c1C	i	i	i	i	i	nt
CC(C)(C)OC(=O)[C@H](Cc1ccccc1)NC(=O)c1nc[nH]c1C(=O)NCc1ccccc1	i	i	i	i	i	nt
Cc1ccc(OCC(=O)N/N=C/c2ccc([N+](=O)[O-])o2)cc1	13	i	i	i	i	i
O=C1[C@H]2C[C@@]3(n4ccc5ccccc54)c4ccccc4N(S(=O)(=O)c4ccccc4)[C@H]3N2C(=O)CN1Cc1ccccc1	nt	nt	i	nt	nt	nt
O=C1NC(=O)N(c2ccccc2F)C(=O)/C1=C/c1cn(CC(=O)N2CCOCC2)c2ccccc12	18	i	i	i	i	18
COc1cccc(/C=N/NC(=S)Nc2cccnc2)c1	16	i	i	i	i	18
COc1cc2c(cc1NC(=O)CSc1nnc(-c3cccc(Cl)c3)n1Cc1ccco1)oc1ccccc12	nt	nt	i	nt	nt	nt
Cc1ccc(S(=O)(=O)/N=C2\C=C(Nc3ccc(O)cc3)C(=O)c3ccccc32)cc1	nt	nt	nt	i	nt	nt
O=C(CCl)Nc1ccccc1C(=O)c1ccccc1	13	i	i	i	i	i
SMILES	SARS 3CLpro inh-1	DUSP3 inh	CCHF vOTU inh-1	MazEF act	BJeLR lethal	SARS 3CLpro inh-2	others
COc1ccc(N(Cc2cc(=O)[nH]c3ccccc23)C(=O)CCl)cc1	16	i	i	i	i	25
COc1ccc(CC(=O)NC(C)c2nnc(SCC(=O)c3ccc(OC)cc3)n2C)cc1 (stereo not drawn)	i	i	i	i	i	nt
COc1cc(NC(C)CCCNC(C)C)c2ncccc2c1OC (stereo not drawn)	nt	nt	i	i	nt	nt
CC(O)C(=O)N/N=C/c1cccc2ccccc12 (stereo not drawn)	i	i	i	i	i	nt
CCC(C)NC(=O)CN1C(=O)C2CCCCN2C(=O)c2ccccc21 (stereo not drawn)	nt	nt	i	nt	nt	nt
COC(=O)[C@]12CCCCC=C1N(Cc1ccc(OC)cc1)C(=O)[C@@H]2CC(=O)NCCc1ccccc1OC	nt	nt	i	nt	nt	nt
COc1ccc(NC(=O)CC2C(=O)NCCN2C(=O)Nc2ccc(C(F)(F)F)cc2)cc1 (stereo not drawn)	13	i	i	i	i	i
O=C(Nc1ccccc1)NN(C(=O)CCl)c1ccccc1	32	i	i	i	i	36
CCn1c(COc2ccccc2)nnc1SCC(=O)C(C)(C)C	15	i	i	i	i	i
Cc1cc(C(=O)CCl)c(C)n1-c1cccc([N+](=O)[O-])c1	20	i	i	i	nt	60
COc1cc2c(cc1OC)C(c1cc(Br)ccc1F)N(C(=O)CCl)CC2 (stereo not drawn)	22	i	i	i	58	34
COc1cc(/C=N/NC(=O)/C(=C\c2ccc3c(c2)OCO3)NC(=O)c2ccccc2)ccc1O	13	i	i	i	i	i
COc1ccc(CCn2c(=N)c(S(=O)(=O)c3ccccc3)cc3c(=O)n4ccccc4nc32)cc1	i	i	i	i	i	nt
O=C(CSc1nc2ncccc2[nH]1)N1CCOCC1	nt	nt	i	nt	nt	nt
CCN(CC)c1ccc(/C=N/NC(=O)c2nnn(-c3nonc3N)c2C(C)C)c(O)c1	14	i	31	i	88	i	CCHF vOTU inh-2=i
